Several values for one entry are separate records, joined by “and”; a condition that tells them apart may be missing. Identical values can stand only once. Inconclusive results are not listed. Activity calls are given as the source filed them. Rule for the calls: active = hit-call score of the fitted dose curve at least 0.9, where 1 is the maximum; inconclusive = response in the unintended direction; inactive = score below 0.9.
Test system: frog Estrogen Receptor (ER), gene 398734
Test: ATG_frER1_XSP2: Attagene TRANS-FACTORIAL Multi-Species (XSP2) HepG2 Assay for frog Estrogen Receptor (ER) (AID 2283821);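 note: hits raise reporter mRNA above DMSO baseline so potency means agonist or activator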
Description: ATG_XSP2_multi-species_TRANS is a cell-based, multiplexed assay created by modifying the existing Attagene TRANS-FACTORIAL system to include a panel of nuclear receptors from some or all the following species: human (Homo sapiens), mouse (Mus musculus), frog (Xenopus laevis), zebrafish (Danio rerio), chicken (Gallus gallus), and turtle (Chrysemys picta). The ECOTOX-FACTORIAL format uses HepG2, a human liver cell line, with measurements taken at 24 hours after chemical dosing in a 24-well plate. Xsp2 included 3 nM 6-alpha-fluorotestosterone and 1.5 nM norgestrel to stimulate the androgen receptor.ATG_frER1_XSP2 is one of 29 assay components measured or calculated from the ATG_XSP2_multi-species_TRANS assay. It is designed to make measurements of mRNA induction, a form of inducible reporter, as detected with fluorescence intensity signals by Reverse transcription polymerase chain reaction (RT-PCR) and Capillary electrophoresis technology.The assay endpoint ATG_frER1_XSP2 was analyzed in the positive analysis fitting direction relative to DMSO as the negative control and baseline of activity. Using a type of inducible reporter, measures of mRNA for gain-of-signal activity can be used to understand the reporter gene at the transcription factor-level as they relate to the gene ER. Furthermore, this assay endpoint can be referred to as a primary readout, because this assay has produced multiple assay endpoints where this one serves a reporter gene function. To generalize the intended target to other relatable targets, this assay endpoint is annotated to the nuclear receptor intended target family, where the subfamily is steroidal.
Human liver HepG2 cells are transiently transfected with multiple reporter transcription units (MRTUs) in 6-well plates using FuGene 6 reagent (Roche; 3 ml FuGene/1 mg DNA). The MRTU constructs are regulated by a cis-regulating element (promoter). […] A major difference between the CIS and TRANS system is that in CIS activities of endogenous TFs are measured, whereas the TRANS assay evaluates changes in activities of exogenous, chimeric NR-Gal4 proteins. […] At the end of 24 hour incubation, total RNA was isolated using TriZol reagent (Invitrogen). The isolated RNA is then reverse-transcribed using oligo(dT) primer and Mo-MLV reverse transcriptase (Invitrogen) with DNAse I (Ambion) treatment for 30 min. The one-tenth of the produced cDNA was amplified by PCR using Taq DNA polymerase (Invitrogen) and two reporter sequence-specific primers. The PCR products were fluorescently labeled by primer extension with 6-arboxyfluorescein (6-FAM) 5'-labeled reporter sequence-specific primer (2 min at 95 C, 20 s at 68 C and 10 min at 72 C) and these products were digested with 5U of HpaI (New England Biolabs) for 2h at 37 C. The fragments were purified using Qiaquick PCR columns (Qiagen), analyzed on an ABI 3130xL genetic analyzer (Applied Biosystems) with peak positions identified by using a set of X-rhodamine (ROX)-labeled MapMarker1000 molecular weight standards (BioVentures). The raw capillary electrophoresis data was processed using Attagraph software (Attagene).

Row | SMILES | AC50 | outcome
1 | Oc1ccccc1Cc1ccccc1O | 26.5 µM (active) and 7.86 µM (active) | –
2 | C=C1C[C@H]2[C@@H]3C=C(C)C4=CC(=O)CC[C@]4(C)[C@H]3CC[C@]2(C)[C@@]1(OC(C)=O)C(C)=O | – | inactive
3 | N#Cc1ccc(C2CCCc3cncn32)cc1 (stereo not given) | 50 µM (active) | –
4 | COc1ccc(C(=O)c2ccccc2)c(O)c1 | 5.07 µM (active) and 26 µM (active) | –
5 | CCCCCCCCCCCCc1ccc(O)cc1 | 274 nM (active) and 44 nM (active) | –
6 | COc1ccc(-c2coc3cc(O)cc(O)c3c2=O)cc1 | 1.07 µM (active) and 98.3 nM (active) | –
7 | CC(CCC(=O)O)(c1ccc(O)cc1)c1ccc(O)cc1 | – | inactive
8 | Oc1ccc(-c2ccccc2)c(Cl)c1 | – | inactive
9 | O=C(O)/C=C/c1ccccc1 | 31.6 µM (active) | –
10 | CC(C)(C)NC(=O)[C@H]1CC[C@H]2[C@@H]3CC[C@H]4NC(=O)C=C[C@]4(C)[C@H]3CC[C@]12C | – | inactive

Source: PubChem BioAssay (EPA / NIEHS)
